# Results from PubChem BioAssay (NCATS).
# Where “and” joins values, the source holds several entries; their conditions need not be identical. Identical values can stand only once. Results filed as inconclusive are left out. A call without a number means that no potency is given here. Calls of active or inactive are those of the source. Unless noted, the call rests on the fitted dose curve; in most records, active means well fitted curve in the direction sought with a large enough effect; inconclusive means small, poorly fitted or top-dose-only effect, or another doubt; inactive means no such curve, though single readings can be large; an effect the other way counts as inactive or inconclusive.
# Assays:
# [1] = Primary qHTS for small molecule stabilizers of the endoplasmic reticulum resident proteome: Secreted ER Calcium Modulated Protein (SERCaMP) assay (AID 1508630)
# Method in brief: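 The SH-SY5Y reporter protocol was run at 3 concentrations up to 38.3 uM (primary) or 11 concentrations (follow-up): 16 h compound, 100 nM thapsigargin for 4 h, then extracellular luciferase luminescence.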
# [2] = target: Calcium and integrin-binding protein 1 (Homo sapiens) (UniProt Q99828); assay: Primary qHTS for Identification of Calcium Integrin Binding Protein 1 (CIB1) Competitor (AID 1508620);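 further: GST tagged CIB1 binding a fluorescein labelled alphaIIb integrin peptide tracer; top concentration of the series differs between compounds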
# Calcium and integrin-binding protein 1 (Homo sapiens), sequence (Q99828 whole entry, looked up): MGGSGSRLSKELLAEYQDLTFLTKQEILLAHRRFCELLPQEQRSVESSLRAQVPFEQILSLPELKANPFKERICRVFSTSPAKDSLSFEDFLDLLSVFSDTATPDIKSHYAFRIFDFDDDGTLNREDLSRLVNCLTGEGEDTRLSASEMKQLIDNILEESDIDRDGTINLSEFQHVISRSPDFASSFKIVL
# Method in brief: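 Fluorescence polarization competition: GST-tagged CIB1 (1 uM final) preincubated with compound 15 min at room temperature, then FITC-labelled alphaIIb peptide (100 nM final) added. After 15 min at room temperature, polarization read at Ex 480/Em 540.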
# [3] = target: Catechol O-methyltransferase (Homo sapiens) (UniProt P21964); assay: Confirmatory Screen for Target Class Profiling of Small Molecule Inhibitors of Methyltransferases (AID 1745852); conditions: MTase-Glo luminescence, SAH detection, recombinant enzyme; measured here: COMT max response; stronger effect = lower value
# Catechol O-methyltransferase (Homo sapiens), sequence (P21964 whole entry, looked up): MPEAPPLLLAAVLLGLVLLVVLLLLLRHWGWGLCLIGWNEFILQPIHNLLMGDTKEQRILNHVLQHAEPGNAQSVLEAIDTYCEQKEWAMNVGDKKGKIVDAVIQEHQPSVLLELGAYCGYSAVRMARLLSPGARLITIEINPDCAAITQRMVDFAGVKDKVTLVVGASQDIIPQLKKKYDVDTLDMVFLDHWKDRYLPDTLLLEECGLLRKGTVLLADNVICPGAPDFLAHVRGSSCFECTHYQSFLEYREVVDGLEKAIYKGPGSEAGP
# [4] = target: Guanidinoacetate N-methyltransferase (Homo sapiens) (UniProt Q14353); assay: as above; conditions: activity change, negative = inhibition: at 57.3 µM (top of the series)
# [5] = target: Cytochrome P450 2D6 (Homo sapiens) (UniProt P10635); assay: Cytochrome P450 family 2 subfamily D member 6 (CYP2D6) small molecule antagonists: luciferase biochemical (cell-free) qHTS assay (AID 1645840; active means well fitted curve in the direction sought with a large enough effect in the repeat runs; an effect the other way counts as inactive or inconclusive; further: nearly all actives have a fitted effect of over 55% in size; further: potency means the concentration at half of the fitted maximal effect)
# Cytochrome P450 2D6 (Homo sapiens), sequence (P10635 whole entry, looked up): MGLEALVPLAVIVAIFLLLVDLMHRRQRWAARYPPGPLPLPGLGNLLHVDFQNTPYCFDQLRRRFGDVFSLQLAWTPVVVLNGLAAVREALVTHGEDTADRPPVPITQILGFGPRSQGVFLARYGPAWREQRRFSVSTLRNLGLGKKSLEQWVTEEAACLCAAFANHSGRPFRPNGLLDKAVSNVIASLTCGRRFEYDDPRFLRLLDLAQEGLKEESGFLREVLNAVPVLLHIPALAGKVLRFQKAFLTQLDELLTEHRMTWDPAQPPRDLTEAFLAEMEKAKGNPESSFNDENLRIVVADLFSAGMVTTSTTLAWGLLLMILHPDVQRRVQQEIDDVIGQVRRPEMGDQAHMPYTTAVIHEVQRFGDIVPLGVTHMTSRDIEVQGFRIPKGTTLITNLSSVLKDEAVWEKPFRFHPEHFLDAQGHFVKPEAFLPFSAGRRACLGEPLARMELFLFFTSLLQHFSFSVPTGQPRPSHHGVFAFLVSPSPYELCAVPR
# Method in brief: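 P450-Glo CYP2D6 system: proluciferin substrate converted by enzyme to luciferin, read by luminescence proportional to activity. Enzyme-substrate mix with compound 10 min at room temperature, then NADPH regeneration 1 h before detection reagent.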
# [6] = target: Cytochrome P450 2C9 (Homo sapiens) (UniProt P11712); assay: Cytochrome P450 family 2 subfamily C member 9 (CYP2C9) small molecule antagonists: luciferase biochemical (cell-free) qHTS assay (AID 1645842; active means well fitted curve in the direction sought with a large enough effect in the repeat runs; an effect the other way counts as inactive or inconclusive; further: nearly all actives have a fitted effect of over 55% in size; further: potency means the concentration at half of the fitted maximal effect)
# Cytochrome P450 2C9 (Homo sapiens), sequence (P11712 whole entry, looked up): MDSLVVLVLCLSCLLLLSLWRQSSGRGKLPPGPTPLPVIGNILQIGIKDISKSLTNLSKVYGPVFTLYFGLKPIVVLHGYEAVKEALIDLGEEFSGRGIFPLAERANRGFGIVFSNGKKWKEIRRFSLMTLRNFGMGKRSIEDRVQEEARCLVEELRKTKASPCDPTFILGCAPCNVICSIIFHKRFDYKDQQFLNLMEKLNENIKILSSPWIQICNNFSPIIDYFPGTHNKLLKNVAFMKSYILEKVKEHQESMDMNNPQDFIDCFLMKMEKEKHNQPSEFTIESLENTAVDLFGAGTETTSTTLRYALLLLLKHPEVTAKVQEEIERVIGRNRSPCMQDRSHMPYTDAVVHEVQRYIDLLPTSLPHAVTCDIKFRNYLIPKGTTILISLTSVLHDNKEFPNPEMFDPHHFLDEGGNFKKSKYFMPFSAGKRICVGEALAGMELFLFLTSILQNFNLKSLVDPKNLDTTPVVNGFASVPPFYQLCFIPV
# Method in brief: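 P450-Glo CYP2C9 system: proluciferin substrate with enzyme in mix containing 0.4% BSA, 10 min at room temperature, then NADPH regeneration solution added and incubated 1 h at 37C. Detection reagent stopped reaction; luminescence read after 20 min as RLU.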
# [7] = Primary qHTS for inhibitors of nuclear receptor binding SET domain protein 2 (NSD2) in an isogenic RCH-ACV NSD2 p.E1099K mutant (9B) (AID 1645876); further: potency means the concentration at half of the fitted maximal effect; nearly all actives have a fitted effect of over 70% in size
# [8] = Primary qHTS for inhibitors of nuclear receptor binding SET domain protein 2 (NSD2) in an RCH-ACV wild type WT cells (2C) (AID 1645877); further: potency means the concentration at half of the fitted maximal effect; nearly all actives have a fitted effect of over 70% in size
smiles,measurement,setting,value
C#C[C@]1(O)CC[C@@H]2[C@@H]3CCc4cc(O)ccc4[C@H]3CC[C@@]21C,outcome,[1],inactive
Cn1cc(-c2cnn3c(N)c(Br)c([C@H]4CCCNC4)nc23)cn1,Potency,[2],inactive
same,outcome,[1],inactive
same,activity,[3],-1.78%
same,"activity change, negative = inhibition",[4],2.57%
O=C(NNC(=O)c1ccc(CNS(=O)(=O)c2ccc(F)c(Cl)c2)cc1)c1ccccc1,outcome,[1],inactive
COc1cccc2c1C(=O)c1c(O)c3c(c(O)c1C2=O)C[C@@](O)(C(=O)CO)C[C@H]3O[C@H]1C[C@H](N)[C@H](O)[C@H](C)O1,outcome,[1],inactive
Oc1cc2c(cc1O)C1c3ccc(O)c(O)c3OCC1(O)C2 (stereo not drawn),Potency,[2],inactive
same,Potency,[5],inactive
same,Potency,[6],21300 nM (active)
N#Cc1c(NC(=O)c2cccc3ccccc23)sc2c1CCCC2,outcome,[1],inactive
same,Potency,[7],263 nM (active)
same,Potency,[8],263 nM (active)
CC(=O)N[C@H]1[C@@H]([C@H](O)[C@H](O)CO)OC(C(=O)O)=C[C@@H]1N=C(N)N,outcome,[1],inactive
CN1CCc2c(c3ccccc3n2Cc2ccc(C(=O)NO)cc2)C1,outcome,[1],inactive
same,Potency,[5],7560 nM (active)
same,Potency,[6],inactive
same,Potency,[7],16.3 µM (active) and 18.6 µM (active)
same,Potency,[8],11.5 µM (active) and 16.6 µM (active)
same,activity,[3],0%
same,"activity change, negative = inhibition",[4],-3.04%
Cc1[nH]c(C=C2C(=O)Nc3ccccc32)c(C)c1CCC(=O)O,outcome,[1],inactive
CC1(C)CC(O)CC(C)(C)N1[O],outcome,[1],inactive
CCN(CC)Cc1ccc2cc(COC(=O)Nc3ccc(C(=O)NO)cc3)ccc2c1,Potency,[2],inactive
same,outcome,[1],inactive
same,Potency,[7],290 nM (active) and 742 nM (active)
same,Potency,[8],230 nM (active) and 525 nM (active)
same,activity,[3],0%
same,"activity change, negative = inhibition",[4],-6.61%
COc1ccc(C=Cc2cc(OC)c(OC)c(OC)c2)cc1NC(=O)[C@H](N)CO,outcome,[1],inactive
same,Potency,[7],118 nM (active)
same,Potency,[8],118 nM (active)
O=C(C[C@@H]1CC=CCCC(=O)O[C@H](c2ccccc2)CNC1=O)NCc1ccc(Cl)cc1,outcome,[1],inactive
